Bioassay records deposited in PubChem by several laboratories.
aDG glyco up: alpha-DG glycosylation activation. Pro5-aDG cells, alpha-DG glycosylation AlphaScreen (IIH6); 0% Pro5, 100% B10-LARGE cell signal. activation, % at 10 µM. 360,000 compounds, 0.22% hits. AID 624168;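 active = activation of at least 8% versus controls, or a plate z-score of at least 8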;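 note: Pro5 are CHO cells carrying HIG-tagged alpha-DG that lacks glycosylation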
Cardio protect: protects H9c2 cardiomyocytes from peroxide injury. H2O2 injury protection, ATPLite, 2 h. protection from H2O2 cell death, % at 20 µM. 360,000 compounds, 0.63% hits. AID 588492;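 active = compounds giving at least 50% protection of heart cells from peroxide-induced death in the single-dose screen, raw or plate-pattern-corrected value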
Yeast superoxide: lowers age-related superoxide in aged yeast cells. S. cerevisiae aged cells, superoxide DHE fluorescence; hits give low values. superoxide response (% of plate mean), % at 10 µM. 330,000 compounds, 0.18% hits;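 active = superoxide response under a set limit, about three screen SD below normal, cut at about 65% in these data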;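 note: yeast aged for seven days with compound at 30 °C before DHE staining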
FAS-TE inh: FAS thioesterase (human) inhibition; inhibition, % at 15 µM; P49327; recombinant FAS-TE, OMFH fluorogenic substrate, fluorescence endpoint; 360,000 compounds, 0.67% hits;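 active = compounds whose normalised, plate-corrected inhibition of enzyme fluorescence in the single-dose primary screen is 50% or more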
Mot1-301 SUMO: blocks SUMOylation pathway, rescuing yeast Mot1-301 growth; S. cerevisiae Mot1-301 growth rescue, ATP luminescence, 38.5C; percent above DMSO median, 100 means doubled; 320,000 compounds, 1% hits; growth rescue, % at 18.8 µM;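 active = every valid replicate shows activation above 250% relative to neutral control wells; inactive = the rest, any valid replicate at or below 250%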
MPTP block: permeability transition pore inhibition | inhibition, % at 10 µM | 360,000 compounds, 1.4% hits | isolated mouse mitochondria, Ca2+ swelling absorbance, 30 min;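 active = inhibition of 50% or more, scaled per plate between neutral and stimulator controls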
Large screens that a line does not name were inactive. The list is not random: actives were taken first. Their share in the collection is about 3.8%.

NS(=O)(=O)c1cccc(NC(=O)CSc2n[nH]c(-c3ccccc3Br)n2)c1	none (no result: Yeast superoxide, Mot1-301 SUMO)
O=C(Nc1cccc2cccnc12)c1ccccc1Cl	Mot1-301 SUMO 332
COc1ccc(C2=Nc3ccccc3NC(=O)C2N(CCc2ccccc2)C(=O)c2cccs2)cc1 (configuration not stated)	none (no result: Yeast superoxide, Mot1-301 SUMO)
CC1(C)Cc2ccccc2C2=C(C(=O)N3CCCCCC3)C(=O)C(=O)N21	Mot1-301 SUMO 307
CCOC(=O)C1CCN(C(=O)c2cc(S(=O)(=O)N3CCOCC3)c(Cl)cc2Cl)CC1	Mot1-301 SUMO 285
Cc1ccc(NC(=O)CSCC(=O)Nc2ccccc2C(=O)N2CCCCC2)cc1	none
CNc1cncc(C(=O)O)c1	none
c1ccc2c(Nc3nncs3)c3ccccc3nc2c1	Mot1-301 SUMO 314
Cc1cccc(NC(=O)N2CCN(Cc3ccc4c(c3)OCO4)CC2)c1C	none
COC(=O)c1sccc1S(=O)(=O)Nc1ccc(N2CCCCC2)cc1	none
CCOC(=O)C1=C(COC(=O)c2cc([N+](=O)[O-])ccc2Cl)NC(=O)NC1C (configuration not stated)	none (no result: Yeast superoxide, Mot1-301 SUMO)
CC(C)(C)OC(=O)NCc1ccc(NC(=O)c2nc[nH]c2C(=O)NCCCCNC(=O)c2[nH]cnc2C(=O)Nc2ccc(CNC(=O)OC(C)(C)C)cc2)cc1	Cardio protect 67
CCOC(=O)C1CCN(Cc2ccc3ccccc3c2)CC1	none
Nc1ccc(CCNc2ncnc3c2ncn3[C@@H]2O[C@H](CO)[C@@H](O)[C@H]2O)cc1	none
CCC(C)NC(=O)c1ccc2nc(-c3ccc(OC)c(OC)c3)c(-c3ccc(OC)c(OC)c3)nc2c1 (configuration not stated)	Cardio protect 71
COC(=O)c1ccc(Cn2c(C)c(C(=O)NCc3cccs3)sc2=O)o1	Cardio protect 52 (no result: Yeast superoxide, Mot1-301 SUMO)
COc1ccc(-c2cc(NC(C)=O)c3ncc(-c4cccc(C(C)=O)c4)n3c2)cc1OC	Cardio protect 111 (no result: Yeast superoxide, Mot1-301 SUMO)
COc1cc2cc3c(N)c(C(=O)NCc4ccco4)sc3nc2cc1OC	Cardio protect 58
CCc1nc2ccc(C(=O)Nc3cc(-c4ccccc4)ccc3OC)cn2c1N(C)Cc1nccs1	Cardio protect 75 (no result: Yeast superoxide, Mot1-301 SUMO)
Cc1ccc(C(=O)Oc2ccc(Cl)c3cccnc23)cc1[N+](=O)[O-]	Cardio protect 53
COc1ccc(OC)c(/C=N/NC(=O)CCc2c(C)n[nH]c2C)c1	none
COc1ccc(N(Cc2cc3cc(OC)ccc3[nH]c2=O)C(=O)c2cccnc2)cc1	Cardio protect 109
CCC(=O)Oc1ccc2c(C)cc(=O)oc2c1C	Cardio protect 59
Cc1ccc(CSCC(=O)Nc2ccc(N3CCOCC3)cc2N2CCOCC2)cc1	none
O=C(Nc1ccc2c(c1)OCO2)c1cnn2c(C(F)(F)F)cc(-c3ccco3)nc12	Cardio protect 93
Cc1ccc(NN2C(=O)C=C(c3ccc(Cl)cc3)C2=O)cc1	Mot1-301 SUMO 572
COc1ccccc1OCCn1c(=O)n(C)c2ccccc21	Mot1-301 SUMO 345
O=C(CSc1nnc(-c2c[nH]c3ccccc23)o1)NCC1CCCO1 (configuration not stated)	Mot1-301 SUMO 285
Cc1ccc(C(=O)N/N=C/c2cccc(OC(=O)/C=C/c3ccco3)c2)cn1	none
C=CC[C@@H](CC(=O)N[C@H](CO)Cc1ccccc1)C(=O)N[C@@H](COC(=O)[C@@H](CC=C)CC(=O)OC(C)(C)C)Cc1ccccc1	Cardio protect 63
COc1ccc(NC(=O)CN2C(=O)NC3(CCCc4ccccc43)C2=O)c(OC)c1 (configuration not stated)	none
CC(C)(C)[C@H]1COC(=O)CCCC/C=C\C[C@H](CC(=O)NCCO)C(=O)N1	none
CC(=O)Nc1ccc(/C(C)=N/Nc2nc(Nc3cccc4ccccc34)nc(N3CCOCC3)n2)cc1	Cardio protect 63
CCOC(=O)c1c(NC(=O)CN2C(=O)NC3(CCCC3)C2=O)sc(C)c1CC	none
S=C(NCC1CCCO1)N1CCc2ccccc2C1 (configuration not stated)	none
Cc1ccc(NC(=O)CSc2ccc(-c3ccccn3)nn2)cc1	Cardio protect 54
CC(=O)c1cccc(-c2cnc3c(NC=O)cc(-c4ccc(F)cc4)cn23)c1	Cardio protect 61 (no result: Yeast superoxide, Mot1-301 SUMO)
Nc1cc(=O)[nH]c(SCC(=O)NNC(=O)Cc2ccccc2)n1	Mot1-301 SUMO 333
CCCCN=C1NC(=O)C(CC(=O)Nc2ccc(Cl)cc2)S1 (configuration not stated)	Mot1-301 SUMO 306
O=C(c1ccc(-c2cccc(C(F)(F)F)c2)o1)N1CCCCCCC1	Mot1-301 SUMO 533
Cc1cc(C)c(C)c(C(=O)C(=O)c2ccccc2)c1	none (no result: Yeast superoxide, Mot1-301 SUMO)
COc1ccc(/C=N/NC(=O)CCn2cnc3ccccc32)cc1	none
CCOc1ccc(NS(=O)(=O)c2cc3c4c(c2)C(C)C(=O)N4CCC3)cc1 (configuration not stated)	none
COc1cc(/C=C2/SC(=S)N(CC(=O)O)C2=O)ccc1OC(=O)c1ccco1	none
COc1ccc2nc(Nc3nc(CSc4ccc(C)cc4)cc(=O)[nH]3)nc(C)c2c1	none
CC1CCCN(S(=O)(=O)c2ccc3[nH]c4c(c3c2)CCCC4)C1 (configuration not stated)	none
CN(C)S(=O)(=O)c1cccc(NC(=O)COC(=O)CCSc2ccc(Cl)cc2)c1	none
O=C(COc1cccc2c1CCNC2=O)Nc1cccc(F)c1	Cardio protect 74
O=C(CC1SC(=NCc2ccccc2)NC1=O)Nc1ccccc1 (configuration not stated)	Mot1-301 SUMO active
OCC[C@@H]1C[C@@H](O)[C@H](O)[C@@]2(Cc3ccccc3O2)O1	none
CCn1c(=O)c(C(=O)NC(C)c2ccccc2)c(O)c2ccccc21 (configuration not stated)	Cardio protect 55
COc1ccc(OC)c(NC(=O)Cc2csc(NC(=O)Nc3ccccc3OC)n2)c1	none
Cc1cc(-c2csc3nc[nH]c(=S)c23)cc(C)c1C	Cardio protect 61
Cc1ccc(S(=O)(=O)NCCc2cn3nc(C)c(C)nc3n2)cc1C	Mot1-301 SUMO 267
Cc1ccccc1Cn1ccc(NC(=O)c2cnn3c(C(F)(F)F)cc(-c4ccco4)nc23)n1	Cardio protect 60
COc1cccc(CN(C)C(=O)C(Cc2ccccc2)NC(=O)c2ccccc2)c1OC (configuration not stated)	Cardio protect 57
COc1ccc(OC)c(C(=O)COC(=O)c2ccc([N+](=O)[O-])o2)c1	Cardio protect 54
C=CCNc1oc(-c2ccc(Cl)cc2)nc1C#N	Cardio protect 52 (no result: Mot1-301 SUMO)
O=C(C1CCC1)N1CCCc2cc(S(=O)(=O)N3CCN(c4ccccc4)CC3)ccc21	none
O=C(CCn1c(=O)[nH]c2ccsc2c1=O)NCc1ccc(F)cc1	Mot1-301 SUMO 451
N#C/C(=C\c1ccc([N+](=O)[O-])o1)C(=O)Nc1ccc(F)cc1	Mot1-301 SUMO 323
